# RN4220 kill: S. aureus RN4220 growth inhibition. OD600, 16 h. inhibition, % (no concentration beside the values). 0.33% of 330,000 active. AID 1259311; in the data active = inhibition above about 85%;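 also: plate controls were untreated cells for no effect and reference antibiotic for full effect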
# BJeLR viability: BJeLR cell viability loss; BJeLR (HRASV12) viability, CellTiter-Glo ATP luminescence, 48 h; inhibition, % (concentration not given with the values); 0.17% of 300,000 active; AID 1554; in the data active = inhibition above about 50%
# PriA SSB inh: K. pneumoniae PriA-SSBct interaction inhibition. inhibition, % at 33 µM. AlphaScreen SSBct-PriA binding, biotinylated peptide. AID 1272365. 0.6% of 430,000 active; in the data active = inhibition mostly above about 37%, no sharp cut-off; inactive = mostly below about 20%;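 also: plate controls were negative control peptide for no effect and reference peptide for full effect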
# MazEF act: increases E. coli MazEF RNase cleavage of RNA | AID 504720 | 0.32% of 350,000 active | P0AE70 | activation, % at 20 µM | FAM/BHQ RNA-DNA oligo cleavage fluorescence, 5 h; in the data active = activation above about 50%
# Target sequence (P0AE70 whole entry, looked up): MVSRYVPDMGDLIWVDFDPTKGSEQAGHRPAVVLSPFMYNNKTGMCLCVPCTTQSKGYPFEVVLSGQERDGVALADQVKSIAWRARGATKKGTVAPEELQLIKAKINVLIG
# ugtP null kill: growth inhibition of S. aureus ugtP deletion strain | growth inhibition, % (concentration not given with the values) | S. aureus RN4220 ugtP deletion, OD600 growth, 16 h | 0.54% of 330,000 active; in the data active = growth inhibition above about 68%;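 also: plate controls were untreated wells for no effect and antibiotic for full effect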
# Numbers without * were called inactive; . = no result given. Sampled rows, rich in hits. Any-hit rate of the full collection: about 1.2%.
SMILES,RN4220 kill,BJeLR viability,PriA SSB inh,MazEF act,ugtP null kill
Cn1nc(-c2ccc(Cl)cc2)nc2c(=O)n(C)c(=O)nc1-2,100*,19,.,.,100*
CCc1ccc2c(c1)C1(NN=C(c3ccc(C)cc3)S1)C(=O)N2 (stereo unspecified),46,4,39,2,44
O=C(CCl)NN=C(c1ccccc1)c1ccccc1,3,-10,-10,59*,4
O=C(Nc1nc2cc3c(cc2s1)OCCO3)c1ccc([N+](=O)[O-])o1,21,6,-5,5,88*
COc1ccccc1NC(=O)c1ccc(C(=O)Nc2ccccc2OC)nc1,0,5,3,53*,3
CCCN1CCCc2cc(CCNC(=O)COc3cccc(C)c3)ccc21,.,.,90*,.,.
Cc1cccc(N2CCN(C(=S)Nc3ccc4nc(N5CCN(C)CC5)cc(C)c4c3)CC2)c1C,0,71*,-2,35,7
Cc1cc(N)n(-c2nc3c(c(=O)[nH]2)CCCC3)n1,.,.,93*,.,.
CCn1c(/C=C/c2ccc(O)cc2)nc2ccccc2c1=O,7,-15,-15,1,-4
O=S(=O)(c1ccccc1)c1cnc2ccc(Cl)cc2c1N1CCN(Cc2ccccc2)CC1,.,.,-3,.,.
CCCN(CCC)c1ccc(C(=S)N2CCNCC2)cc1,.,.,36*,.,.
CC1CCC2C(=O)N(c3ccc(NC4CCN(Cc5ccccc5)CC4)c([N+](=O)[O-])c3)C(=O)C2C1 (stereo unspecified),1,5,43*,-14,7
O=C(c1cccs1)N(Cc1ccco1)c1nc(-c2ccc(F)cc2)cs1,-16,-1,1,-2,92*
Oc1cc(NCCc2cccnc2)cc2cccnc12,15,.,85*,15,-2
COc1cccc2[nH]c3c(N4CCCCC4)ncnc3c12,5,8,-1,4,-10
CC1Oc2ccccc2N(CC(=O)Nc2nc(-c3ccccn3)cs2)C1=O (stereo unspecified),.,.,58*,.,.
Cc1ccc(NC(=O)COC(=O)Cn2nc(-c3ccc(F)cc3)oc2=O)cc1C,5,.,-7,1,-3
Cc1cc(C)n(-c2nnc(C)c(=O)[nH]2)n1,5,-8,74*,0,-1
CCCOc1cc(Nc2ccc(NC(=O)Nc3ccc(F)c(Cl)c3)cc2)nc(C)n1,.,.,11,.,.
O=C(CN1C(=O)C(=O)N(Cc2ccco2)C1=O)NC1CCCCC1,3,-13,-11,3,1
OCCOCc1ccc(O)c2ncccc12,.,.,140*,.,.
O=C(NCCn1ccnc1-c1ncccn1)NC1CCCCC1,.,.,-4,.,.
CCn1cc(C(=O)NCc2ccccc2OC)c(=O)c2ccc(C)nc21,-11,0,-2,-8,-2
CCOCCn1c(=NC(=O)C(C)C)sc2cc(NC(C)=O)ccc21,.,.,37*,.,.
CCN=C(NCC)SC1CC(=O)N(c2ccccc2)C1=O (stereo unspecified),3,-3,-11,-2,0
SMILES,RN4220 kill,BJeLR viability,PriA SSB inh,MazEF act,ugtP null kill
Nc1nonc1C(=O)NCCNCc1cc(Br)ccc1OCc1ccc(F)cc1,2,8,-5,0,3
O=C(C[n+]1cc(-c2ccccc2)n2c1CCCCC2)c1ccc(Cl)cc1,-3,4,5,15,-14
COc1ccc(-c2nnc(SCc3cc(C)cc(C)c3)o2)cc1,11,0,-10,7,94*
C=CCN1C(=O)C(C)(C)COc2cc(NC(=O)COc3ccccc3F)ccc21,.,.,18,.,.
COc1ccc(N=C2S/C(=C\c3ccc(Cl)c([N+](=O)[O-])c3)C(=O)N2CCN(C)C)cc1,.,59*,16,4,.
CCN1CCN(Cc2ccc(NC(=O)c3ccc(C)c(NC(=O)c4nccn4C)c3)cc2C(F)(F)F)CC1,4,4,-3,17,-6
O=C(Nc1nc(-c2ccccc2)cs1)C1COc2ccccc2O1 (stereo unspecified),-18,6,-5,8,-14
CCOC(=O)c1c(C)nc2ccccc2c1C,2,-2,-7,8,0
O=C(COC(=O)CSc1ccc([N+](=O)[O-])cc1)NCC1CCCO1 (stereo unspecified),3,5,-4,7,10
O=C(NN=CC1C(=O)NC(=S)N(c2ccccc2)C1=O)c1cc(Br)c(O)c(Br)c1 (stereo unspecified),7,.,62*,.,1
Cc1ccccc1Oc1cc(-n2ncc(Cl)c(Cl)c2=O)ncn1,58,.,-4,3,92*
Clc1ccc(-c2nnc(-c3cccc4ccccc34)o2)cc1Cl,3,-1,-6,-8,5
Cc1ccsc1C(=O)Nc1nnc(-c2ccco2)o1,18,1,50*,5,5
Cc1ccc(C(=O)N/C(=C\c2ccco2)C(=O)NCCCn2ccnc2)cc1C,5,0,86*,-1,1
O=C(NCC(=O)N(Cc1ccco1)C(C(=O)NC1CCCC1)c1cccnc1)c1ccco1 (stereo unspecified),3,6,-10,15,3
O=C(Nc1nnc(C2CCCO2)o1)c1cc2ccccc2o1 (stereo unspecified),.,.,21,.,.
COc1ccc(S(=O)(=O)N2CCOC2CNC(=O)C(=O)NCCCn2ccnc2)cc1 (stereo unspecified),.,.,102*,.,.
N#CCC(=O)N/N=C\c1ccccc1OC/C=C/c1ccccc1,.,13,.,3,.
CCn1nc([N+](=O)[O-])c(C(C#N)c2nc3cc(C(F)(F)F)ccc3s2)c(Cl)c1=O (stereo unspecified),99*,10,73*,-3,92*
COc1ccc(-c2c3c(nc4sc(C(=O)NCCc5ccccc5)c(N)c24)CC(C)(C)CC3=O)cc1,.,.,10,.,.
COc1ccc(N/N=C(/C(N)=O)C2=NC(C)(C)Cc3ccccc32)cc1,.,-6,.,3,.
Nc1c(C(=O)c2ccc(Cl)cc2)sc2nc3c(cc12)CCC3,-1,5,-21,70*,-14
COc1ccccc1C=C1SC(=S)NC1=O,.,.,-2,-1,.
NNc1nc(-c2ccccc2)cc(-c2ccccc2O)n1,17,20,40*,4,5
Oc1ccc(Cl)cc1Cc1ccccc1,-6,.,-18,4,-7
O=[N+]([O-])c1ccc(Sc2cccc[n+]2[O-])c2nonc12,14,30,.,104*,18
Clc1ccc(OCCSc2ncccn2)c2ccccc12,2,-4,-89,-6,96*
O=C1N=C(N2CCOCC2)S/C1=C\c1ccc(-c2ccccc2Cl)o1,-1,22,-11,61*,-8
CCCCCCCCCCCCSCc1ccc(O)c2ncccc12,.,.,53,.,.
NNS(=O)(=O)c1ccc2c(c1)Cc1cc(S(=O)(=O)NN)ccc1-2,-2,7,-6,154*,0

# Screening data (PubChem BioAssay)
